The values below come from PubChem BioAssay (Tox21).

Inconclusive results are not listed. Where a call stands in place of a potency, no number is given. Calls of active or inactive are those of the source. Calls come from the whole dose curve; as a rule, active = well fitted cell-killing curve with a large enough effect in the repeat runs; inconclusive = weak or mixed curves, or effect the other way; inactive = no such curve, though single readings can be large or run the other way.
Potency is the fitted concentration of half-maximal effect.

A short description of this experiment: qHTS assay to identify small molecule antagonists of the glucocorticoid receptor (GR) signaling pathway - cell viability counter screen (AID 720693). Note: nearly all actives have a fitted effect of over 55% in size. As to conditions: GR-bla HeLa viability, CellTiter-Glo luminescence, 18 h, with 5 nM dexamethasone present; series mostly up to 58.5 µM. From the text: National Center for Advancing Translational Sciences [NCATS]
NIH Chemical Genomics Center [NCGC]
U.S. Environmental Protection Agency [EPA]
National Institutes of Environmental Health Sciences [NIEHS]
National Toxicology Program [NTP]
U.S. Food and Drug Administration [FDA]
The Glucocorticoid receptor (GR) is one of the members of the nuclear receptor family of ligand-dependent transcription factors. GR plays a critical role in carbohydrate, protein and lipid metabolisms and programmed cell death. CellSensor GR-bla HeLa cell line (Invitrogen) contains a beta-lactamase reporter gene under the control of the glucocorticoid response element stably integrated into HeLa cells, a cervical cancer cell line that expresses glucocorticoid receptor. The activation of the reporter gene under culture conditions can be detected by fluorescence intensity. This cell line has been used to screen the Tox21 10K compound library and to identify the compounds that inhibit the GR signaling. The cytotoxicity of the Tox21 compound library against the GR-bla HeLa cell line was tested in parallel by measuring the cell viability using CellTiter-Glo assay in the same wells.
Tox21 Assay Protocol Summary:
The GR-bla HeLa cells were dispensed at 1500 cells/5 ul/well in 1536-well black wall/clear bottom plates using a Multidrop Combi (ThermoFisher Scientific, Waltham, MA) dispenser. After the assay plates were incubated at a 37 C/5% CO2 incubator for 4 hours, 23 nL of compounds dissolved in DMSO, positive controls or DMSO only was transferred to the assay plate by a pintool station (Kalypsys, San Diego, CA), followed by addition of 1 uL of dexamethasone (5 nM, final concentration in the well). The plates were incubated at 37 C for 18 hours. After 1 uL of LiveBLAzerTM B/G FRET substrate was added using a Flying Reagent Dispenser (Aurora Discovery, San Diego, CA), the plates were incubated at room temperature (RT) for 2 hours, and fluorescence intensity was measured by an Envision plate reader (PerkinElmer, Shelton, CT). After measurement of bla assay, 3 ul CellTiter-Glo (Promega, Madison, WI) was added to measure the cytotoxicity and the plates were then incubated at RT for 30 min. The luminescence was measured using a ViewLux (Perkin Elmer) plate reader.
On the technique in general: In qHTS, concentration-response curves come from the screen itself.
Take `SCc1ccccc1`: the Potency result is “inactive”.

Take `CCCC(C)(COC(N)=O)COC(=O)NC(C)C` (stereo not given): the Potency result is “inactive”.

In the case of `O=C(O)c1cc(I)cc(I)c1I`, the Potency entry is “inactive”.

For the compound `O=C(CCl)CCl`, the Potency entry is “inactive”.

For the compound `OCC1CO1` (stereo not given), the Potency result was “inactive”.

With `CCCCCCCCCCCC[N+](C)(C)CCOc1ccccc1`, the Potency was 17.4 µM (active).

As to `CCCCCCCCP(=O)(O)O`, the Potency result is “inactive”.

With `COC(=O)Cc1ccccc1`, the Potency result is “inactive”.

On to `O=C(NC(=O)c1cc(F)c(F)cc1Cl)Nc1cc(F)ccc1N1CCC(C(=O)O)CC1`, for which the Potency entry is “inactive”.

As for `CC(=O)OC(c1ccccc1)C(Cl)(Cl)Cl` (stereo not given), the Potency result was “inactive”.

For the compound `O=C(O)C(F)(F)C(F)(F)C(F)(F)C(F)(F)C(F)(F)C(F)(F)C(F)(F)C(F)(F)F`, the Potency result is “inactive”.

On to `CCC[N+](CCC)(CCC)CCC`, for which the Potency result was “inactive”.

For `CCc1cnc(C2=NC(C)(C(C)C)C(=O)N2)c(C(=O)O)c1` (stereo not given), the Potency result is “inactive”.

As to `C=C(C)C(=O)OCCCCOC(=O)C(=C)C`, the Potency entry is “inactive”.

As to `CC(Oc1cc(Cl)c(Cl)cc1Cl)C(=O)O` (stereo not given), the Potency result is “inactive”.

Take `C=CC(=O)OCC`: the Potency entry was “inactive”.

In the case of `CCOP(=S)(OCC)Oc1ccc(S(C)=O)cc1` (stereo not given), the Potency result is “inactive”.

For the compound `CCOP(=O)(SC(C)CC)N1CCSC1=O` (stereo not given), the Potency entry is “inactive”.

As for `Nc1cc(Cl)cc(C(=O)O)c1Cl`, the Potency result was “inactive”.

On to `Cc1ncc(C[n+]2csc(CCO)c2C)c(N)n1`, for which the Potency entry was “inactive”.

For `CCCCC(CC)COC(=O)c1c(Br)c(Br)c(Br)c(Br)c1C(=O)OCC(CC)CCCC` (stereo not given), the Potency entry was “inactive”.

Regarding `CCN(C(C)=O)c1cccc(-c2ccnc3c(C#N)cnn23)c1`, the Potency entry was “inactive”.

As for `O=C(Cc1ccccc1)OCCc1ccccc1`, the Potency entry is “inactive”.

Take `COc1ccc(C(O)(c2cncnc2)C2CC2)cc1` (stereo not given): the Potency result is “inactive”.

As for `CC(C)(C)NCC(O)c1cc(Cl)c(N)c(C(F)(F)F)c1` (stereo not given), the Potency result was “inactive”.

For the compound `C[Si](Cn1cncn1)(c1ccc(F)cc1)c1ccc(F)cc1`, the Potency result is “inactive”.

With `OCCCl`, the Potency result was “inactive”.

As to `CCOc1cccc(C2(N3CCN(c4ccccc4)CC3)CCC(C)CC2)c1` (stereo not given), the Potency entry was “inactive”.

Take `CCCC1CCCCN1` (stereo not given): the Potency entry was “inactive”.

Take `C=CCSSCC=C`: the Potency result was “inactive”.

Take `CC1(C)CC(=O)CC(C)(C)N1[O]`: the Potency entry was “inactive”.

Regarding `Clc1ccccc1`, the Potency result was “inactive”.

Consider `FC(Cl)(Cl)C(F)(Cl)Cl`, for which the Potency result is “inactive”.

As for `Oc1cccc(Cl)c1`, the Potency entry was “inactive”.

Turning to `O=C(O)CCCOc1ccc(Cl)cc1Cl`, the Potency entry is “inactive”.

In the case of `CNC(=O)Oc1cccc(N=CN(C)C)c1`, the Potency entry is “inactive”.

As for `CC[N+]1(CCOC(=O)C(O)(c2ccccc2)c2ccccc2)CCCCC1`, the Potency entry was “inactive”.

Consider `CCCCC#N`, for which the Potency result is “inactive”.

`CC(C)c1ccc(OP(=O)(Oc2ccc(C(C)C)cc2)Oc2ccc(C(C)C)cc2)cc1`: the Potency result was “inactive”.

On to `CCC(C)(C)O`, for which the Potency result was “inactive”.
